This note sets out measurements from PubChem BioAssay (EPA / NIEHS).

Results filed as inconclusive are left out. Active and inactive are the calls of the source. Rule for the calls: active = hit-call score of the fitted dose curve at least 0.9, where 1 is the maximum; inconclusive = response in the unintended direction; inactive = score below 0.9.

Chain of Luciferin 4-monooxygenase (Photinus pyralis) (P08659 whole entry, looked up): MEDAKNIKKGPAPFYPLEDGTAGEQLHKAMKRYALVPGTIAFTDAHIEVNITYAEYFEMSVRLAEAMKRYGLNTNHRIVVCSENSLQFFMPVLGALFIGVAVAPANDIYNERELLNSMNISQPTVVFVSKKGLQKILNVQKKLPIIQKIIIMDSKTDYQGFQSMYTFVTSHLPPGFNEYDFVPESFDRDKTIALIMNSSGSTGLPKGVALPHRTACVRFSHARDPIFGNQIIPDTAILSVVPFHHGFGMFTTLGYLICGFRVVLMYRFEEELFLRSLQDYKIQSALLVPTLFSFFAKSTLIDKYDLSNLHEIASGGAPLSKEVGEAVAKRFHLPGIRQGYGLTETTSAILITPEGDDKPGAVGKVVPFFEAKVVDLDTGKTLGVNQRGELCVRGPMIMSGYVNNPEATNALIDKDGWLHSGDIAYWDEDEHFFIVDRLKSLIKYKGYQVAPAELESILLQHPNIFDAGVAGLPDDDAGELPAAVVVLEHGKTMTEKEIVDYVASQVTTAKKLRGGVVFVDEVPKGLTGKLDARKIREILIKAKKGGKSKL

The target of the assay is Luciferin 4-monooxygenase (Photinus pyralis) (UniProt P08659). Briefly: CCTE_Simmons_QuantiLum_inhib_2: CCTE's Firefly Luciferase Inhibition Assay, Simmons Lab (AID 2283767).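 For AC50: potency for inhibitors that lower luciferase luminescence relative to DMSO.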 In outline:
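Eight test concentrations, 5 nM up to 87.5 uM final, preincubated 30min at 37C in the dark with purified luciferase (0.5% DMSO final). Detection reagent (150uM D-luciferin, 147uM dATP, 75uM CoA, pH 7.8) injected per well before kinetic luminescence read; three replicates.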
By AC50 is commonly meant the concentration giving half of the maximal activity seen. For the compound `CO[C@H]1/C=C/O[C@@]2(C)Oc3c(C)c(O)c4c(O)c(c(/C=N/N5CCN(C)CC5)c(O)c4c3C2=O)NC(=O)/C(C)=C\C=C\[C@H](C)[C@H](O)[C@@H](C)[C@@H](O)[C@@H](C)[C@H](OC(C)=O)[C@@H]1C`, the AC50 is 22.6 µM (active).
In the case of `Oc1ccccc1`, the compound was called inactive.
Consider `CC(C)(C)c1cc(/C=C2\SC(N)=NC2=O)cc(C(C)(C)C)c1O`, for which the call was inactive.
Turning to `CC(C)(C)c1csc(-c2cc3cc(OCc4ccccc4CC(=O)O)ccc3o2)n1`, the AC50 is 10.7 µM (active).
Take `CC(C)(c1cc(Br)c(O)c(Br)c1)c1cc(Br)c(O)c(Br)c1`: the compound was classed as inactive.
On the same count and under the same terms, with `CCOC(=O)O[C@H](C)OC(=O)c1ccc2c(c1)cc(C(=O)NC1CCN(C(C)C)CC1)n2Cc1cc(-c2ccc(Cl)s2)on1` the entry was “inactive”.
Consider `O=C(Nc1ccc(Cl)cc1)Nc1ccc(Cl)c(Cl)c1`, for which the AC50 was 15.1 µM (active).
